High-throughput results as filed in PubChem.
Bead autofluor: flagged as autofluorescent in microsphere protease counterscreen; fluorescence intensity (no concentration beside the values); compound autofluorescence counterscreen, microsphere flow cytometry; active compounds read high; AID 624483; 3.1% of 360,000 active; in the data active means fluorescence intensity above about 16000; inconclusive means no clear call, values can overlap the other calls
Anthrax LF prot: blocks Bacillus anthracis lethal factor protease. multiplex microsphere protease cleavage assay, LF. inhibition, % at 10 µM. 0.12% of 360,000 active
MazEF act: activators of E. coli MazEF toxin-antitoxin RNase | FAM/BHQ RNA-DNA oligo cleavage fluorescence, 5 h | 0.32% of 350,000 active | activation, % at 20 µM | P0AE70; in the data active means activation above about 50%
BoNT A protease: blocks Botulinum neurotoxin A light chain protease; inhibition, % at 10 µM; multiplex microsphere protease substrate cleavage, flow cytometry; AID 588499; 0.17% of 360,000 active
BoNT-F LC inh: BoNT F light chain protease inhibition. 0.22% of 360,000 active. Multiplex microsphere protease cleavage assay, flow cytometry. inhibition, % at 10 µM; in the data active means inhibition above about 35%, passing the limit was not always enough; inconclusive means no clear call, values can overlap the other calls
Of the large screens only hits and unclear results are named; the others gave an inactive call. Sampled rows, rich in hits. Any-hit rate of the full collection: about 3.7%. Unless noted, no stated cut-off is given here; in the data, active means inhibition above about 30%; inconclusive means no clear call, values can overlap the other calls; inactive means below that.

CCc1ccccc1NC(=O)NC1CCCCCCC1	none
O=C(Nc1nnc(-c2ccccc2)s1)c1cc(S(=O)(=O)N2CCOCC2)c(Cl)cc1Cl	Bead autofluor 23535, BoNT A protease inconclusive
C[C@@H]1CN([C@H](C)CO)C(=O)CCCn2cc(nn2)CO[C@H]1CN(C)C(=O)c1ccc2ccn(C)c2c1	none (no result: MazEF act)
CC(=NCCCn1ccnc1)c1c(O)n(Cc2ccccc2)c(=O)[nH]c1=O	Bead autofluor 20727
COc1ccc(NC(=O)Nc2ccc(F)cc2F)c(C)c1	Bead autofluor 21747, BoNT A protease inconclusive
Cc1ccc(CNC(=O)Cn2cnc3c(NC(=O)OCc4ccccc4)ncnc32)o1	none
Cn1c2ccc(Cl)cc2c2nc3ccccc3nc21	BoNT A protease 40
CC(C)NS(=O)(=O)c1ccc(N2C(=O)c3ccccc3C2=O)cc1	Bead autofluor 19293
CC1(C)Cc2nc3sc4c(=O)n(CC(=O)NCc5ccccc5)cnc4c3cc2CO1	Bead autofluor 16709
O=C(CSc1nnc(-c2ccccc2O)o1)N1CCc2ccccc2C1	Bead autofluor 20351, BoNT A protease inconclusive
Cc1c(C(=O)O)oc2c1C(O)CCC2 (centres undefined)	none
Cc1cccc(C)c1NC(=O)c1csc(COCCO)n1	none (no result: MazEF act)
O=C(CN1CCCc2ccccc21)NC(=O)NCc1ccco1	Bead autofluor 17200
Cc1ccc(OCC(=O)NCCNC(=O)c2cnccn2)cc1	none
CNC(=S)N1N=C(c2ccc(C)cc2)CC1c1ccc(Cl)cc1 (centres undefined)	Bead autofluor inconclusive
COCCN(CC(=O)Nc1ccccc1C(F)(F)F)C(=O)/C=C/c1ccc2ccccc2n1	none
CC(C)C(NC(=O)c1ccccc1)C(=O)NC1CCCc2ccccc21 (centres undefined)	none
COc1cccc(NC(=O)CN(C)C(=O)c2c(C)noc2C)c1	none
CN1CCCCCC1=Nc1ccc([N+](=O)[O-])cc1	BoNT-F LC inh 39
CCn1c(SCC(=O)Nc2nc(C)cs2)nnc1C(NC(=O)c1ccccc1Cl)C(C)C (centres undefined)	none
COc1ccc(C(=O)CSc2nnc(CCc3ccccc3)n2-c2ccccc2)cc1	Bead autofluor 24111
O=C(NCCCN1CCC(Cc2ccccc2)CC1)C1CC(=O)N(C2CCCCCC2)C1 (centres undefined)	Bead autofluor 20812
Cc1nnc(NC(=O)C2CCCN(c3ncccn3)C2)s1 (centres undefined)	Bead autofluor 22811
COc1ccc(-c2ccc(-c3nnn(CC(C)=O)n3)cc2)cc1	Bead autofluor 22673
CCCC(=O)Nc1ccc(C(=O)N/N=C/c2cccnc2)cc1	Bead autofluor 23205, BoNT A protease inconclusive
CC(C)NC(=O)c1ccc2c(c1)N(CC(=O)N1CCCC1)C(=O)C(C)(C)O2	BoNT-F LC inh inconclusive
CC1c2cc3c(cc2CCN1S(=O)(=O)c1ccccc1)OCCCO3 (centres undefined)	none
CC(=C1C(=O)c2ccccc2C1=O)N1CCC(C(N)=O)(N2CCCCC2)CC1	Bead autofluor 23736
CC1CCN(CCCNS(=O)(=O)c2cc(Br)cc3c2N(C(=O)C2CC2)CC3)CC1	none
COc1ccc(-c2noc(CN3CCCCC3)n2)cc1OC	Bead autofluor 21443
O=C(Nc1ccc(CN2CCOCC2)cc1)c1ccc(-c2cccc(Cl)c2)o1	Bead autofluor 20353
Nc1nc(-c2ccc(Cl)cc2)c(S(=O)(=O)c2ccccc2)s1	none
CCOC(=O)[C@]12CCC=C1N(Cc1ccc3c(c1)OCO3)C(=O)[C@H](CC(=O)NCCc1ccccc1OC)C2	none (no result: MazEF act)
CC(SC1CCCC1)C(=O)Nc1ccnn1C(C)C (centres undefined)	Bead autofluor 20011, BoNT A protease inconclusive
C=CCOc1ccc(C2C(C(=O)c3cccs3)=C(O)C(=O)N2c2nnc(C)s2)cc1 (centres undefined)	MazEF act 315.0, BoNT-F LC inh 169.7
O=C(COC(=O)COc1ccc2ccccc2c1)NCC(F)(F)F	BoNT-F LC inh 37
COc1ccc([C@@H]2CC=C(C(=O)O)[C@H](c3ccc(F)cc3)N2S(=O)(=O)c2ccccc2C)cc1	none
CCN(CC(=O)N1CCC(C(N)=O)CC1)S(=O)(=O)c1cc(Cl)ccc1Cl	none
COCCCn1c(SCC(=O)NC2CCCC2)nnc1-c1ccco1	Bead autofluor 20908
CCN1CCCC1CNC(=O)c1cc2c(C)nc3ccccc3c2o1 (centres undefined)	Bead autofluor 17361
COC(=O)C(Cc1ccc(O)cc1)NC(=O)c1ccc2c(c1)OCCO2 (centres undefined)	none
CCOC(=O)C(Cc1ccccc1)NC(=O)Cn1nnc(-c2ccccc2)n1 (centres undefined)	Bead autofluor 20857
COc1cc(NC(=O)CCc2c(C)noc2C)c(C(=O)O)cc1OC	none
COc1cccc(NC(=O)c2ccc(-c3ccc([N+](=O)[O-])cc3)o2)c1	MazEF act 276
O=C(CSc1nnc(-c2cccnc2)n1Cc1ccccc1)N1CCOCC1	Bead autofluor 24649, BoNT A protease inconclusive
O=C(Oc1ccccc1C(=O)N1CCOCC1)c1ccc(Br)cc1	Bead autofluor 20205, BoNT A protease inconclusive
OCCCNc1c2ccccc2nc2ccccc12	none
Cc1c(Cl)cccc1NC(=O)CSc1nc(=O)n(CCCN2CCOCC2)c2c1CCCC2	none
Cc1ccccc1SCC(=O)Nc1ccc(N2CCOCC2)cc1	none
O=C(CSc1nnc(NC(=O)C2CC2)s1)Nc1cccc(F)c1	none
COc1ccc(N2CCN(CCCNC(=O)c3cc4sccc4n3C)CC2)cc1	none
O=C(Cn1nc(-c2ccccc2)ccc1=O)Nc1ccc(N2CCN(C(=O)c3ccccc3)CC2)cc1	Bead autofluor 22910
Cn1c(=O)c(=O)n(C)c2cc(S(=O)(=O)CCC(=O)Nc3ccccc3C(F)(F)F)ccc21	none
C[C@@H]1CN([C@@H](C)CO)C(=O)CCCn2nncc2CO[C@@H]1CN(C)S(=O)(=O)c1ccc(C#N)cc1	none
CC(C)N1CCCC(C)(C(=O)Nc2ccc3c(c2)OCO3)C1 (centres undefined)	none (no result: MazEF act)
O=C(NCc1ccco1)c1ccccc1-c1ccccc1	Bead autofluor 22200
O=C(c1ccccc1Br)N1CCN(c2ncccn2)CC1	none
CCOCCc1nnc(NC(=O)C(CC)c2ccccc2)s1 (centres undefined)	Bead autofluor 16622
COc1ccc(-c2nnc(SCC(=O)/C(C#N)=C(\C)N)o2)cc1	Bead autofluor 24309, BoNT A protease inconclusive
COc1ccc(N2CCN(C(=O)c3csc4ccccc34)CC2)cc1	Bead autofluor 16323
COc1ccc(CN2C(=O)NC3(CCCCC3)C2=O)cc1F	Bead autofluor 22242, BoNT A protease inconclusive
CN(c1ccccc1)c1nc(-n2ccnc2)nc(-n2ccnc2)n1	none
CCOC(=O)CNC(=O)Cn1cnc2c(nnn2-c2cccc(OC)c2)c1=O	none
CC(=O)Nc1ccc2c(c1)C(C)(C)C(C)N2C (centres undefined)	none (no result: Bead autofluor, Anthrax LF prot, BoNT A protease, BoNT-F LC inh)
